In PubChem BioAssay (Tox21):
Inconclusive results are not listed. Calls of active or inactive are those of the source. Calls follow the shape of the dose curve; as a rule, active = well fitted curve in the direction sought with a large enough effect in the signal ratio in the repeat runs (not every such curve was filed as active); inconclusive = weak or mixed curves, or a change in a side signal; inactive = no such curve, though single readings can be large or run the other way; the % refers to the signal ratio.

Experiment: qHTS assay to identify small molecule agonists of the NFkB signaling pathway (AID 1159509)
Details: NFkB-bla ME-180 cells, beta-lactamase FRET ratio, 5 h; series mostly up to 61 µM
Excerpt: National Center for Advancing Translational Sciences [NCATS]
NIH Chemical Genomics Center [NCGC]
U.S. Environmental Protection Agency [EPA]
National Institutes of Environmental Health Sciences [NIEHS]
National Toxicology Program [NTP]
U.S. Food and Drug Administration [FDA]
Transcription factors and their stimulated target gene expression play pivotal roles across many cellular processes including responses to environmental stimuli. Proper regulation of associated pathways is critical to maintain cell health and function. Constitutive activation of transcription factor pathways has been implicated in tumors as it may block cellular functions such as apoptosis and lead to invasion and metastasis. One important transcription factor that stimulates gene expression in response to cytokines, UV radiation, and other stimuli is nuclear factor-kappa B (NFkB). To measure activation of the NFkB pathway, the CellSensor NFkB-bla ME-180 cell line (Life Technologies, Carlsbad, CA) that stably expresses beta-lactamase reporter gene under the regulation of a NF-kB response element was used. This assay allows measurement of the NFkB pathway activity induced by compounds in a ME-180 cell line. This system quantitates NF-kB activity using a FRET-based assay system where beta-lactamase expression disrupts FRET, allowing for fluorescent measurement of activity. This cell line has been used to screen the Tox21 10K compound library and to identify compounds that induce the NFkB pathway activity.
Tox21 Assay Protocol Summary:
NFkB-bla ME-180 cells were dispensed at 2,000 cells/6 uL of assay medium per well into black wall/clear-bottom 1536-well plates using a Multidrop Combi (ThermoFisher Scientific, Waltham, MA) dispenser. After the assay plates were incubated at 37 C and 5% CO2 for an overnight, 23 nL of compounds dissolved in DMSO, positive controls or DMSO only was transferred to the assay plate by a Pintool station (Kalypsys, San Diego, CA). The assay plates were incubated at 37 C and 5% CO2 for 5 hr. One uL of LiveBLAzer B/G FRET substrate (Life Technologies) was added using a Flying Reagent Dispenser (Aurora Discovery, San Diego, CA) and the plates were incubated at room temperature for 1.5 hr. Fluorescence intensity (405 nm excitation, 460 nm and 530 nm emissions) was measured using an Envision plate reader (PerkinElmer, Shelton, CT).
% is scaled to controls: 0 for no effect and ±100 for the full control effect.

| SMILES | outcome | activation |
| --- | --- | --- |
| CC(O)C(C)O (stereo not given) | inactive |  |
| CCC(=O)O[C@@H]1C[C@H]2CC[C@]1(C)C2(C)C | inactive |  |
| C/C=C1\[C@H]2C=C(C)C[C@]1(N)c1ccc(=O)[nH]c1C2 | inactive |  |
| CCCCCCCCC(=O)OCC(C)OC(=O)CCCCCCCC (stereo not given) | inactive |  |
| Nc1nc(Cl)nc2c1ncn2[C@H]1C[C@H](O)[C@@H](CO)O1 | inactive |  |
| O=C(c1ccc(Cl)cc1)c1ccc(Cl)cc1 | inactive |  |
| O=C(Nc1ccccc1)c1cc([N+](=O)[O-])ccc1Cl | inactive |  |
| Cc1c(N=C=O)cccc1N=C=O | inactive |  |
| O=C(OCCN1CCOCC1)c1cccnc1Nc1cccc(C(F)(F)F)c1 | inactive |  |
| CCCCCCCCCCCCSC#N | inactive |  |
| CC(=O)S[C@H](C(=O)N[C@H]1Cc2ccccc2[C@H]2CCC[C@@H](C(=O)O)N2C1=O)C(C)C | inactive |  |
| CCCc1ccc(OC)cc1 | inactive |  |
| Cc1cc(C)n(CO)n1 | inactive |  |
| CCOC(=O)CC(O)(CC(=O)OCC)C(=O)OCC | inactive |  |
| OCCCO | inactive |  |
| CC(=O)Nc1ccccc1O | inactive |  |
| O=c1c2ccccc2oc2ccccc12 | inactive |  |
| SCCOCCOCCS | inactive |  |
| COc1ccc(CN(CCN(C)C)c2ncccn2)cc1 | inactive |  |
| C=C(C)C(=O)OCCCCCCCCCCOC(=O)C(=C)C | inactive |  |

| SMILES | outcome | activation |
| --- | --- | --- |
| CCC(C(=O)O)c1ccc(N2Cc3ccccc3C2=O)cc1 (stereo not given) | inactive |  |
| CC1=CC(=C(c2ccc(N)cc2)c2ccc(N)cc2)C=CC1=N |  | 0.0131% [at 6.95 µM] (inactive) |
| CCCCCCCCCCCCCCCCCCCl |  | -0.691% [at 6.95 µM] (inactive) |
| Cc1ccccc1CCO | inactive |  |
| CCCC1CCCC(=O)O1 (stereo not given) | inactive |  |
| COc1cccc([C@H](O)C2CCN(CCc3ccc(F)cc3)CC2)c1OC | inactive |  |
| CC(C)=CCCC(C)C=O (stereo not given) | inactive |  |
| NC(=O)c1ccccc1 | inactive |  |
| CC1(C)C(=O)NC(=O)N1CO | inactive |  |
| C/C(=C(\CCO)SS/C(CCO)=C(\C)N(C=O)Cc1cnc(C)nc1N)N(C=O)Cc1cnc(C)nc1N | inactive |  |
| CC(=O)c1cccnc1 | inactive |  |
| CC1(C)[C@@H]2CC[C@]3(C2)[C@@H]1C(=O)CCC3(C)C | inactive |  |
| C=CC(O)CCCCC (stereo not given) | inactive |  |
| O=C(O)c1cccc(C(=O)O)c1C(=O)O | inactive |  |
| Cc1nc(C)c(C)nc1C | inactive |  |
| CCOc1ccc2c(c1)C(C)CC(C)(C)N2 (stereo not given) | inactive |  |
| Nc1cccc2c(=O)[nH][nH]c(=O)c12 | inactive |  |
| CCCCCCCCOCCCN | inactive |  |
| Cc1cc(SC2=C(O)C[C@@](CCc3ccc(N)cc3)(C(C)C)OC2=O)c(C(C)(C)C)cc1CO | inactive |  |
| O=C(O)c1ccccc1[N+](=O)[O-] | inactive |  |
